This is an account of results in ChEMBL document CHEMBL1961873, “Compounds: GSK PKIS; Assays: Nanosyn kinase panel” (2012).

The target of assay [1] is Serine/threonine-protein kinase PAK 6 (Homo sapiens) (UniProt Q9NQU5). The conditions noted are these: at 1 µM.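 Also: values are mean percent inhibition of PAK6 kinase.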
Assay [2] deals with Tyrosine-protein kinase ABL1 (Homo sapiens), P00519 [E255K]. The conditions noted are these: at 0.1 µM.
The test system is the same in assay [3]. The conditions noted are these: at 1 µM.
The test system of assay [4] is Tyrosine-protein kinase ABL1 (Homo sapiens), P00519 [H396P]. The conditions noted are these: at 0.1 µM.
Assay [5] has the same test system. The conditions noted are these: at 1 µM.
In assay [6] the test system is Tyrosine-protein kinase ABL1 (Homo sapiens), P00519 [M351T]. The conditions noted are these: at 0.1 µM.
Assay [7] has the same test system. The conditions noted are these: at 1 µM.
Assay [8] has as its system Tyrosine-protein kinase ABL1 (Homo sapiens), P00519 [Q252H]. The conditions noted are these: at 0.1 µM.
The test system is the same in assay [9]. The conditions noted are these: at 1 µM.
Assay [10] has as its system Tyrosine-protein kinase ABL1 (Homo sapiens), P00519 [T315I]. The conditions noted are these: at 0.1 µM.

Usually inhibition stands for the drop in the measured response relative to a control, in per cent.

Chain of Serine/threonine-protein kinase PAK 6 (Homo sapiens) (Q9NQU5 whole entry, looked up): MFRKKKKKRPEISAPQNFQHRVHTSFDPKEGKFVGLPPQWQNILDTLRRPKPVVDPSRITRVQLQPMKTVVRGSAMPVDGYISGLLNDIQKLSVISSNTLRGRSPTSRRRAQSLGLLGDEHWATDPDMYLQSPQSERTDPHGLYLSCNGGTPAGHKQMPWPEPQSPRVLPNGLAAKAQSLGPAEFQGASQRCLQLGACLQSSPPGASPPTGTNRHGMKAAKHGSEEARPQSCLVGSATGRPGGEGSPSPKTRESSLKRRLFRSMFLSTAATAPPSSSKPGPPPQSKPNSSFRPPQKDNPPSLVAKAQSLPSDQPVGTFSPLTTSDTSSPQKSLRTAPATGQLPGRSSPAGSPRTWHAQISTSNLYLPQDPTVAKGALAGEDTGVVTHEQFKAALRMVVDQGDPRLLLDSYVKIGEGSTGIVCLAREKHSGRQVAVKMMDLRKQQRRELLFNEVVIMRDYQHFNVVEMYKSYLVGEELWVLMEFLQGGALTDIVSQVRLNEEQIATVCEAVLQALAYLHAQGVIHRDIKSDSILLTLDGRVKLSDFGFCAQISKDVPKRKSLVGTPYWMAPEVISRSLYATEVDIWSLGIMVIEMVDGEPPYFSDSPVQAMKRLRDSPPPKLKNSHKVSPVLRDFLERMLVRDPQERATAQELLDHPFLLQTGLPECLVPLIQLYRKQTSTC

As for `NC(=O)c1ccc(Oc2nccc(-c3c(-c4ccc(F)cc4)ncn3C3CCNCC3)n2)cc1`, the inhibition is -4.13% in [1]; 2.12% in assay [2]; 3.91% in assay [3]; 5.26% in assay [4]; 5.53% in assay [5]; -1.3% in [6]. Moreover, the inhibition in assay [7] was -0.09%; in assay [8] it was 2.63%; in [9] it was 7.69%; in assay [10] it was 3.03%.

For `Fc1ccc(-c2ncn(C3CCNCC3)c2-c2ccnc(Oc3ccc(F)c(F)c3)n2)cc1`, the inhibition in [1] is -4.15%; in assay [2], 1.96%; in assay [3] it was 1.25%; in [4] it was 4%; in assay [5], 3.19%; in assay [6], -0.04%. For the same compound, the inhibition is -0.02% in assay [7], 2.26% in assay [8], 2.39% in [9] and 0.22% in assay [10].

Consider `COc1cc(Nc2ncc3c(C)nc(-c4cccc(Oc5ccccc5)c4)n3n2)cc(OC)c1OC`, for which the inhibition in [1] is -0.38%; in assay [2] it was 2.03%; in assay [3], 1.82%; in assay [4] it was 2.82%; in [5], 1.6%; in assay [6] it was 2.89%. Further, the inhibition in assay [7] amounted to 1.5%; in [8], 3.94%; in [9], 0.97%; in [10] it was 0.51%.

On to `Cc1nnc(-c2ccc(C)c(-c3ccc(C(=O)NCc4ccc(Cl)cc4)cc3)c2)o1`, for which the inhibition was 2.64% in [2]; 6.05% in assay [3]; 3.3% in assay [4]; 11.6% in assay [5]; -1.14% in [6]; 1.63% in [7]. In addition, the inhibition in [8] is 2.54%; in assay [9] it was 4.45%; in assay [10], 2.23%.

With `COC(=O)Nc1nc2ccc(Sc3ccc(NC(=O)Nc4cc(C(F)(F)F)ccc4F)cc3)cc2[nH]1`, the inhibition in [1] was 1.21%; in assay [2] it was -1.69%; in [3] it was 14.8%; in assay [4], 2.95%; in [5] it was 49.9%; in assay [6], 33.2%. The inhibition turned out to be 70.2% in assay [7], 26.9% in assay [8], 70.7% in [9] and 27.7% in assay [10].

For the compound `O=C(Nc1n[nH]c2cc(-c3ccccc3)ccc12)C1CC1`, the inhibition in assay [1] is -4.61%; in assay [2], 10.5%; in assay [3], 46.5%; in assay [4], 20.2%; in [5], 67.5%; in assay [6], 19.3%. For the same compound, the inhibition in assay [7] was determined as 68.6%; in [8], 14%; in assay [9], 48.4%; in assay [10], 36.3%.

On to `COc1cc(Nc2ncc(-c3ccccc3)o2)cc(OC)c1OC`, for which the inhibition was 5.32% in assay [2]; 36.8% in assay [3]; 12.7% in assay [4]; 61.5% in [5]; 14.3% in assay [6]; 61.2% in [7]. The inhibition stood at 11.2% in assay [8], 57.7% in assay [9] and 1.79% in assay [10].

`Cc1ccc(C(=O)NC2CCC2)cc1-c1ccc(C(=O)NCC2CC2)cc1`: the inhibition was -6.65% in assay [1]; 1.89% in [2]; 1.67% in assay [3]; 1.26% in assay [4]; 0.31% in [5]; -0.23% in assay [6]. The inhibition in assay [7] was -0.39%; in assay [8] it was 0.6%; in assay [9] it was 1.97%; in assay [10], 0.82%.

Consider `CCC(=O)Nc1ccc(C)c(-c2ccc(C(=O)NCC3CC3)cc2)c1`, for which the inhibition in [1] is -9.47%; in assay [2], 2.13%; in assay [3], 2.73%; in [4] it was 3.96%; in assay [5], 4.29%; in assay [6], 2.37%. Also, the inhibition in assay [7] was 1.29%; in assay [8], 3.29%; in [9] it was 4.63%; in [10], 2.76%.

Regarding `CCc1nccc2c1nc(-c1nonc1N)n2CC`, the inhibition in assay [1] was -8.78%; in assay [2], -0.36%; in assay [3], 0.91%; in assay [4] it was 1.08%; in assay [5] it was 1.44%; in assay [6], -0.68%. Moreover, the inhibition is 3.2% in [7], 0.51% in assay [8], 3.64% in [9] and -0.7% in [10].

For `O=C(Nc1n[nH]c2nc(-c3ccco3)ccc12)C1CC1`, the inhibition in assay [1] stood at 3.45%; in [2], 2.26%; in assay [3], 5.68%; in assay [4], 3.89%; in [5], 10.4%; in assay [6], 4.48%. The inhibition in assay [7] was found to be 15%; in assay [8] it was 4.58%; in assay [9], 9.24%; in assay [10], 2.66%.

Consider `O=C1Nc2ccc(I)cc2C1=Cc1cc(Br)c(O)c(Br)c1`, for which the inhibition is 1.89% in assay [2]; 6.01% in [3]; 4.06% in assay [4]; 6.63% in [5]; 1% in [6]; 4.74% in [7]. In addition, the inhibition in assay [8] amounted to 3.44%; in assay [9], 7.29%; in assay [10], 2.84%.

On to `CCc1ccc(Oc2nccc(-c3c(-c4ccc(F)cc4)ncn3C3CCNCC3)n2)cc1`, for which the inhibition in assay [1] was found to be 2.92%; in assay [2] it was 0.49%; in assay [3], 4.7%; in assay [4], 3.35%; in [5], 3.77%; in assay [6] it was 0.72%. Besides, the inhibition in assay [7] was 1.75%; in assay [8], 3.25%; in [9], 3.37%; in [10] it was 2.83%.

For the compound `O=C(Nc1n[nH]c2nc(-c3ccc(O)cc3)c(Br)cc12)C1CC1`, the inhibition amounted to 8.5% in assay [1]; 21% in [2]; 66.4% in [3]; 38.5% in assay [4]; 81% in [5]; 37.4% in assay [6]. The inhibition in [7] was 81%; in [8], 37.5%; in [9], 82.4%; in assay [10] it was 43.5%.

As to `CCc1cccc(CC)c1/C=C/c1cncc(C(=O)NC)c1`, the inhibition in assay [1] came to 11.5%; in [2], 3.61%; in assay [3], 17.5%; in assay [4] it was 7.45%; in assay [5] it was 37.4%; in assay [6], 7.15%. Besides, the inhibition in assay [7] was 32.1%; in [8], 3.16%; in [9], 12.1%; in assay [10] it was 2.72%.

With `NS(=O)(=O)c1ccc(Nc2cc(-c3ccc(O)c(F)c3)n[nH]2)cc1`, the inhibition in assay [1] is -3.83%; in assay [2], 1.72%; in assay [3], 14.8%; in [4] it was 2.42%; in assay [5], 27.3%; in assay [6], 4.46%. The inhibition was 30.5% in [7], 1.52% in [8], 20% in [9] and 0.21% in assay [10].

As to `C[C@@H](Oc1cc(-n2cnc3ccc(OC4CCN(C)CC4)cc32)sc1C(N)=O)c1ccccc1Cl`, the inhibition in assay [1] was -9.57%; in assay [2], 1.25%; in [3] it was 8.32%; in assay [4] it was 4.49%; in assay [5], 10.5%; in assay [6], 0.86%. The inhibition was 5.39% in [7], 3.24% in [8], 11% in assay [9] and 2.01% in assay [10].
